In PubChem BioAssay AID463173 (ICCB-Longwood Screening Facility, Harvard Medical School, 2010):
About 1,700 (3.3%) of roughly 52,000 compounds were called active. No stated cut-off is given here; in the data, active means survival mostly below about 52% (no sharp cut-off); inactive means mostly above about 56%. Many of the other results were omitted from the sample, so actives are more common in it than they were.

Tested on: Wild type
Test: S. aureus survival, RN4220 and DeltatarO strains – OD600, teichoic acid synthesis inhibitors, primary screen (AID 463173)
Settings: S. aureus RN4220 wild type/DeltatarO growth, OD600, 18 h, hits give low values, screened at 18.75 µg/mL (by protocol)

Row | Structure (SMILES) | survival
1 | Cc1ccc(-c2nnn3c2nc(N2CCC(C)CC2)c2ccccc23)cc1 | -2% (active)
2 | O=C(NCCCN1CCN(c2ccc(F)cc2)CC1)c1cc2c(s1)-c1ccccc1OC2 | 62% (inactive)
3 | CCOc1ccc(NC(=O)N(Cc2c[nH]c3ccccc23)C2CCCCC2)cc1 | 79% (inactive)
4 | O=C(Cn1nc(-c2ccc(Cl)cc2)ccc1=O)NCCc1ccccc1 | 45% (inactive)
5 | CC(C)c1ccc(NC(c2nnc(-c3ccccc3)o2)c2ccc(F)cc2Cl)cc1 (stereo not drawn) | 69% (inactive)
6 | COc1ccc(N(C)C(=O)c2cc3c(s2)-c2ccccc2OC3)cc1 | 13% (active)
7 | COC(=O)c1c(NC(=O)COc2c(C)cccc2C)sc2c1CCCC2 | 6% (active)
8 | Cc1ccc(CNC(=O)CN2Cc3ccccc3C2=O)cc1 | 76% (inactive)
9 | CCOC(=O)c1cccc(NC(=O)NCc2cccn2Cc2ccccc2)c1 | 123% (inactive)
10 | CC1CCc2c(sc(NC(=O)CCCOc3ccc(C(C)(C)C)cc3)c2C(N)=O)C1 (stereo not drawn) | 79% (inactive)
11 | O=C(NCc1ccc(F)cc1)C(=O)NCC(c1ccco1)S(=O)(=O)c1cccs1 (stereo not drawn) | 0% (active)
12 | Cc1ccc(C)c(CS(=O)(=O)c2cn(CC(=O)N(C(C)C)C(C)C)c3ccccc23)c1 | 77% (inactive)
13 | CCOC(=O)C1CCCN(c2ncnc3c2nnn3C)C1 (stereo not drawn) | 121% (inactive)
14 | COc1ccc(C)cc1S(=O)(=O)Nc1cccc(-c2ccc(N3CCC(C)CC3)nn2)c1 | -4% (active)
15 | Cc1nn(-c2ccccc2)c2sc(C(=O)Nc3ccccc3Br)cc12 | 7% (active)
16 | CCCNC(=O)C1CCC(Cn2c(=O)c3sccc3n(CC(=O)NCc3cccc(OC)c3OC)c2=O)CC1 (stereo not drawn) | 133% (inactive)
17 | COC(=O)c1sc2cccc(F)c2c1S(=O)(=O)N1CCN(c2ccccc2OC)CC1 | 47% (inactive)
18 | CCOc1ccc(Cn2c(CNS(=O)(=O)c3ccc(CC)cc3)nc3cccnc32)cc1 | 69% (inactive)
19 | Cc1cccc(C)c1NC(=O)CN1C(=O)CCSc2ccc(S(=O)(=O)N3CCCC3)cc21 | 72% (inactive)
20 | Cc1cccc(-n2ccnc2SCC(=O)Nc2ccc(F)cc2F)c1C | 71% (inactive)
21 | COC(=O)C1CCN(S(=O)(=O)c2cc3c4c(c2)C(C)C(=O)N4CCC3)CC1 (stereo not drawn) | 125% (inactive)
22 | COc1ccc(S(=O)(=O)NCCc2cn3ccsc3n2)cc1OC | -3% (active)
23 | O=C(CSc1nc(-c2ccco2)nc2cc(=O)[nH]n12)Nc1ccc(F)cc1 | 65% (inactive)
24 | Cc1ccc(/C=N/NC(=O)C2=NNC(=O)C2C)o1 (stereo not drawn) | 107% (inactive)
25 | COc1ccc(C(=O)NCC(c2cccnc2)N2CCc3ccccc3C2)cc1OC (stereo not drawn) | 93% (inactive)

Row | Structure (SMILES) | survival
26 | FC(F)(F)c1ccc2c(c1)ncc1c(-c3ccccc3)nn(-c3ccccc3)c12 | 125% (inactive)
27 | CCOc1ccc(N(C)C(=O)C2CCN(S(=O)(=O)c3c(C)noc3/C=C/c3ccc(C)cc3)CC2)cc1 | 153% (inactive)
28 | CCN(CC)c1ccc(C2Nc3ccccc3-c3cc(C)nn32)cc1 (stereo not drawn) | -1% (active)
29 | Cc1cccc(C)c1Nc1c(-c2ccsc2)nc2cccc(C)n12 | 32% (inactive)
30 | CCn1c2c(c(=O)n3ncc(C(=O)Nc4ccc(OC(F)(F)F)cc4)c13)CN(Cc1ccc(OC)cc1)CC2 | 83% (inactive)
31 | COc1ccccc1C(=O)Nc1c(C(=O)N2CCN(c3ccc(F)cc3)CC2)oc2ccccc12 | -2% (active)
32 | COc1ccc(S(=O)(=O)N2CCC(n3c(C)nc4cccnc43)CC2)cc1Cl | 131% (inactive)
33 | Cc1ccc(C)c(N2CCN(S(=O)(=O)c3ccc4[nH]c5c(c4c3)CCCCC5)CC2)c1 | 89% (inactive)
34 | CCc1ccc(NC(=O)c2ccc(CN3CC(=O)N4CCCCC4C3=O)cc2)cc1 (stereo not drawn) | 87% (inactive)
35 | CC1CCN(c2nc(-c3ccc(C(C)(C)C)cc3)nc3ccccc23)CC1 | 3% (active)
36 | Cc1cc(C)cc(OC(C)C(=O)Nc2c(C(=O)c3ccccc3)oc3ccccc23)c1 (stereo not drawn) | -1% (active)
37 | CCCN(CCC)CCCNC(=O)c1cc2c(-c3ccc(Cl)cc3)nn(C)c2s1 | 95% (inactive)
38 | CCN(C(=O)Cn1nc(Cc2ccncc2)c2ccccc2c1=O)c1ccc(OC)cc1 | 74% (inactive)
39 | CC1=C(C(=O)NCc2cccc(F)c2)C2(CCCCCC2)OC1=O | 65% (inactive)
40 | COc1ccc(-c2noc(CN(C(=O)c3ccc(C)cc3C)C(C)C)n2)cc1 | 0% (active)
41 | Cn1cnc2c(=O)oc3ccc(S(=O)(=O)N4CCN(c5cccc(Cl)c5)CC4)cc3c21 | -6% (active)
42 | CC(CCc1ccccc1)NC(=O)CSc1n[nH]c(-c2ccccc2)n1 (stereo not drawn) | 71% (inactive)
43 | Cc1cc(C)cc(OCC(=O)Nc2nc(-c3ccc(F)cc3)ns2)c1 | 89% (inactive)
44 | COc1ccc(-c2nnc(SCC#N)o2)cc1 | 106% (inactive)
45 | COc1cc(CNc2ccc3[nH]c(=O)[nH]c3c2)cc(Br)c1OCc1ccc(F)cc1 | 117% (inactive)
46 | O=C(/C=C/c1ccco1)ON1C(=O)c2ccccc2C1=O | 117% (inactive)
47 | CCOC(=O)c1cc(S(=O)(=O)N2CCN(c3ccccc3F)CC2)[nH]n1 | -6% (active)
48 | Cc1ccc(Cl)cc1N1CCN(CCNC(=O)Nc2ccc(Cl)cc2)CC1 | -6% (active)
49 | CCCN1CCN(c2ncnc3sc(C(=O)Nc4ccc(N(CC)CC)cc4C)c(C)c23)CC1 | 128% (inactive)
50 | Cc1ccc(NS(=O)(=O)c2ccc3nc(-c4ccccc4)[nH]c3c2)c(Cl)c1 | 60% (inactive)

Row | Structure (SMILES) | survival
51 | CCc1cccc(NC(=O)CSc2nncn3c2cc2sccc23)c1 | 73% (inactive)
52 | Cc1cc(C)n(-c2nc3ccccc3nc2Nc2ccc(C(C)C)cc2)n1 | 5% (active)
53 | COc1cc(NC(=O)c2sc3nc4n(c(=O)c3c2C)CCCCC4)cc(OC)c1OC | 80% (inactive)
54 | COC(=O)c1ccccc1NC(=O)CCc1c(C)nc2c(c(C)nn2-c2ccccc2)c1C | 117% (inactive)
55 | CCN(CCCNC(=O)CSc1cc(=O)n(C)c2ccccc12)c1ccccc1 | 77% (inactive)
56 | COc1cc2c(-c3ccccc3O)nc3c(c(C)nn3-c3ccccc3)c2cc1OC | 63% (inactive)
57 | COc1cc2c(cc1NC(=O)C(C)Oc1ccccc1)oc1ccccc12 (stereo not drawn) | 1% (active)
58 | O=C(CSc1nc(-c2ccccc2F)nc2cc(=O)[nH]n12)Nc1cccc(C(F)(F)F)c1 | 69% (inactive)
59 | O=C(NC1CC2CCCC(C1)N2CC(=O)N1CCCc2ccccc21)c1ccccc1 (stereo not drawn) | 97% (inactive)
60 | Cn1c(=O)n(C)c2cc(N3CCOCC3)c(NS(=O)(=O)c3ccc(Br)cc3)cc21 | 82% (inactive)
61 | CC(=O)N1CCc2c(sc3c2c(=O)n(-c2ccccc2)c(=O)n3CC(=O)c2ccc(F)cc2)C1 | 91% (inactive)
62 | COc1ccc(OCC(=O)NCCO)cc1 | 116% (inactive)
63 | CC1=C(c2ccc(C)c(C)c2)S(=O)(=O)N=C1N1CCC(C(=O)NCCc2ccc(Cl)cc2)CC1 | 132% (inactive)
64 | Cc1ccc(C(=O)Nc2nnc(S(=O)(=O)N3c4ccccc4CC3C)s2)cc1 (stereo not drawn) | 38% (inactive)
65 | COc1ccc(C)cc1NC(=O)Nc1cccc(OCc2cc(=O)n3ccc(C)cc3n2)c1 | 73% (inactive)
66 | CCc1ccc(Nc2ncnc3sc4c(c23)CCCC4)cc1 | 68% (inactive)
67 | COc1ccc2c(c1)c1c(c(=O)n(Cc3ccccc3)c(=O)n1Cc1ccc(C)cc1)n2C | 87% (inactive)
68 | CCS(=O)(=O)c1nc(S(=O)(=O)c2ccc(C)cc2)c(NC(C)c2ccccc2)s1 (stereo not drawn) | 136% (inactive)
69 | CCOCCn1ccc2c(OCC(=O)Nc3cccc([N+](=O)[O-])c3)cccc2c1=O | 128% (inactive)
70 | CC(=O)c1ccc(N2CCN(C(=O)C3CCN(S(=O)(=O)c4c(C)noc4/C=C/c4ccc(C)cc4)CC3)CC2)cc1 | 127% (inactive)
71 | COC(=O)c1cc2oc(C)cc2n1Cc1ccc(Br)cc1F | 48% (inactive)
72 | COc1cccc(C(=O)Nc2nc(-c3nnn(-c4cccc(Cl)c4C)c3C)ns2)c1 | -6% (active)
73 | COc1ccc(CNC(=O)CN2C(=O)COc3ccc(S(=O)(=O)Nc4ccccc4)cc32)cc1 | 87% (inactive)
74 | Cc1ccc2nc(CSc3nnc(NC(=O)C(C)C)s3)cc(=O)n2c1 | -3% (active)
75 | CSc1cccc(NC(=O)N2CCN(c3cc(-c4noc(C)n4)ccc3C)CC2)c1 | 74% (inactive)

Row | Structure (SMILES) | survival
76 | CC(C)OC(=O)CSc1nnc(-c2ccc(O)cc2)n1-c1ccccc1 | 116% (inactive)
77 | Nc1nn(-c2ccccc2)nc1C(=O)OCc1ccc(Cl)cc1 | 59% (inactive)
78 | CCC1CCCCN1CCCNC(=O)c1[nH]c2ccccc2c1Sc1ccc(Cl)cc1 (stereo not drawn) | -1% (active)
79 | Cc1ccc(-c2nnc(SCc3ccccc3C#N)o2)cc1 | 66% (inactive)
80 | N#CC(C#N)C(CC(=O)c1ccccc1)c1ccc2c(c1)OCO2 (stereo not drawn) | 111% (inactive)
81 | NC(=O)CSc1nnc(CNc2ccc(Cl)cc2)n1Cc1ccccc1 | 125% (inactive)
82 | COc1ccc(-c2nnc(SCc3cccc(Cl)c3)o2)cc1 | 13% (active)
83 | C=CCn1c(SC(C)C)nc2sc3c(c2c1=O)CCCC3 | 108% (inactive)
84 | Cc1ccccc1C(=O)Oc1c(Sc2ccccc2)c(C)nn1C(C)(C)C | 50% (inactive)
85 | CCc1ccc(NC(=O)N(Cc2cn(CC)c3ccccc23)C2CCCCC2)cc1 | 0% (active)
86 | COc1ccc(CNC(=O)c2nc(S(=O)(=O)Cc3ccccc3)ncc2Cl)cc1 | 34% (inactive)
87 | CCc1cccc(C)c1NC(=O)c1cc(S(=O)(=O)N2CCN(c3ccccc3)CC2)ccc1F | 73% (inactive)
88 | COc1cc(NC(=O)c2ccccc2)c(OC)cc1NC(=O)CN1CCCCC1 | 109% (inactive)
89 | CCc1cccc(NC(=O)Cn2nc(-c3ccc(OC)cc3)ccc2=O)c1 | 59% (inactive)
90 | Cc1ccc(C)c(N2CCN(S(=O)(=O)c3cn(C)c(C)n3)CC2)c1 | 68% (inactive)
91 | COc1ccc(CNC(=O)CCc2c(C)nc3nc(CNC(=O)OC(C)(C)C)nn3c2C)cc1 | 77% (inactive)
92 | Cc1ccc(N2CCN(S(=O)(=O)c3ccc4[nH]c5c(c4c3)CCCCC5)CC2)c(C)c1 | 135% (inactive)
93 | Cc1cccc(NC(=O)c2cc3c(C)nn(-c4ccccc4)c3s2)c1 | -2% (active)
94 | CCCCNC(=O)CSc1nc2ccccc2nc1Cc1ccc(Cl)cc1 | 146% (inactive)
95 | Cc1ccc(Nc2nc(C(N)=O)c(NC(=O)c3ccccc3Br)s2)cc1 | 71% (inactive)
96 | CS(=O)(=O)N1CCC(N2CCN(Cc3ccc(F)cc3)C(=O)C2=O)CC1 | 81% (inactive)
97 | COc1cc(C(=O)OCc2cc(=O)n3nc(C(C)C)sc3n2)cc(OC)c1OC | 78% (inactive)
98 | O=C(Cn1ncn2nc(-c3cccs3)cc2c1=O)NCc1ccccc1Cl | 94% (inactive)
